Records with an inconclusive call do not appear. Calls of active or inactive are those of the source. Unless noted, the call rests on the fitted dose curve; in most records, active means well fitted curve in the direction sought with a large enough effect in the repeat runs; inconclusive means weak or mixed curves; inactive means no such curve, though single readings can be large; an effect the other way counts as inactive or inconclusive.
Assays:
[1] = qHTS assay for small molecules that induce genotoxicity in human embryonic kidney cells expressing luciferase-tagged ATAD5 (AID 651632); settings: HEK293T ATAD5-luciferase induction, 16 h; series mostly up to 83.3 µM; further: nearly all actives have a fitted effect of over 15% in size
Method in brief: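 ATAD5-luc HEK293T, 2,000 cells/well; cpd or DMSO pin-transferred; 16 hr, 37C/5% CO2; Amplite 30 min RT; luminescence.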

[2] = qHTS assay for small molecule agonists of the p53 signaling pathway - cell viability (AID 651633; calls by dose curve;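 further: p53RE-bla HCT reporter cells with a stable beta-lactamase p53 reporter; nearly all actives have a fitted effect of over 30% in size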); settings: p53RE-bla HCT-116 viability, ATP luminescence, 16 h; series mostly up to 83.3 µM
Method in brief: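 p53RE-bla cells, seeded at 4,000 per well and rested 5 h at 37 C/5% CO2, received compounds in DMSO for 16 h at 37 C. CellTiter-Glo was then added, and luminescence was read after 30 min at room temperature to gauge cytotoxicity.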

[3] = qHTS assay for small molecules that induce genotoxicity in human embryonic kidney cells expressing luciferase-tagged ATAD5 - cell viability (AID 651634; calls by dose curve; further: nearly all actives have a fitted effect of over 25% in size); settings: HEK293T ATAD5-luc cells viability, CellTiter-Fluor, 15.5 h; series mostly up to 83.3 µM
Method in brief: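 Fluorescence from CellTiter-Fluor, reporting protease activity within live cells, served as the viability read-out. HEK293T cells carrying luciferase-tagged ATAD5 had been treated with compound for 15.5 hr at 37C.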

[4] = qHTS assay for small molecule disruptors of the mitochondrial membrane potential - cell viability (AID 720634; calls by dose curve;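 further: human HepG2 liver cancer cells; nearly all actives have a fitted effect of over 20% in size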); settings: HepG2 viability, ATP luminescence (CellTiter-Glo), 1 h; series mostly up to 83.2 µM
Method in brief: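 Cells: HepG2, 2,000/well, attached overnight. Compound 1 hr, 37 C/5% CO2. +m-MPI dye, +CellTiter-Glo 30 min RT. Readout: luminescence (ATP).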

[5] = qHTS assay to test for compound auto fluorescence at 590 nm (red) in HepG2 cells (AID 720674); settings: HepG2 autofluorescence, red 540/590 nm, 1 h; series mostly up to 91.3 µM
Method in brief: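 Intrinsic compound fluorescence in the red window (Ex/Em 540/590 nm) is measured in attached HepG2 cells exposed for 1 hr, DMSO vehicle as baseline, benchmarked to Rose Bengal sodium.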

[6] = qHTS assay to test for compound auto fluorescence at 535 nm (green) in HepG2 cells (AID 720675); settings: green autofluorescence 485/535 nm, 1 h; series mostly up to 91.3 µM
[7] = qHTS assay to test for compound auto fluorescence at 460 nm (blue) in HEK293 cells (AID 720678); settings: blue autofluorescence 405/460 nm; series mostly up to 91.3 µM
Method in brief: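 Intrinsic compound fluorescence is recorded in live HEK293 cultures after overnight incubation at 37C, 5% CO2, using excitation 405 nm and emission 460 nm. Values are referenced to triamterene.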

[8] = qHTS assay to test for compound auto fluorescence at 590 nm (red) in HEK293 cells (AID 720679); settings: red autofluorescence 540/590 nm; series mostly up to 91.3 µM
Method in brief: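 Red autofluorescence, HEK293 cells: 2,000 cells/well; attach 4-5 hr 37C; add 23 nL cpd or DMSO; incubate o/n 37C 5% CO2; read Ex540/Em590; Rose Bengal sodium reference.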

[9] = qHTS assay to test for compound auto fluorescence at 535 nm (green) in HEK293 cells (AID 720680); settings: green autofluorescence 485/535 nm; series mostly up to 91.3 µM
[10] = qHTS assay to test for compound auto fluorescence at 460 nm (blue) in HEK293 cell free culture (AID 720681); settings: cell-free medium, autofluorescence 405/460 nm (blue); series mostly up to 91.3 µM
Method in brief: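 Test compounds were pinned into cell-free culture medium (DMEM with 10% FBS) and fluorescence was read directly at Ex/Em 405/460 nm. Signals were expressed as fluorescence equivalents of triamterene, with DMSO vehicle as control.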

[11] = qHTS assay to test for compound auto fluorescence at 535 nm (green) in HEK293 cell free culture (AID 720682); settings: cell-free medium, green autofluorescence 485/535 nm, stronger effect = higher value; series mostly up to 91.3 µM
Method in brief: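 Intrinsic compound fluorescence is measured in culture medium containing 10% FBS, with excitation at 485 nm and detection at 535 nm, referenced to fluorescein.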

[12] = qHTS assay to test for compound auto fluorescence at 590 nm (red) in HEK293 cell free culture (AID 720683); settings: cell-free medium autofluorescence, Ex540/Em590 red; series mostly up to 91.3 µM
Method in brief: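 Tox21 10K library compounds were pinned into cell-free DMEM with 10% FBS and fluorescence was read at excitation 540 nm. Activity is expressed as Rose Bengal sodium equivalency.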

[13] = qHTS assay to test for compound auto fluorescence at 590 nm (red) in HepG2 cell free culture (AID 720684); settings: cell-free medium autofluorescence, red 540/590 nm; series mostly up to 91.3 µM
Method in brief: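 Red fluorescence (540 nm excitation, 590 nm emission) was measured after compound transfer into cell-free MEM supplemented with 10% FBS. Values are equivalencies against Rose Bengal sodium.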

[14] = qHTS assay to test for compound auto fluorescence at 460 nm (blue) in HepG2 cell free culture (AID 720685); settings: Cell-free culture medium, blue autofluorescence 405/460 nm; series mostly up to 91.3 µM
Method in brief: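 Compound (23 nL) or DMSO pinned into cell-free MEM with 10% FBS; blue fluorescence read at 405/460 nm excitation/emission, expressed as auto-fluorescence equivalency to triamterene.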

[15] = qHTS assay to test for compound auto fluorescence at 535 nm (green) in HepG2 cell free culture (AID 720686); settings: Cell-free medium, green autofluorescence 485/535 nm; series mostly up to 91.3 µM
[16] = qHTS assay to test for compound auto fluorescence at 460 nm (blue) in HepG2 cells (AID 720687); settings: autofluorescence 405/460 nm, 1 h; series mostly up to 91.3 µM
Method in brief: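 Cells (2,000/well in MEM with 10% FBS) attached overnight at 37 C, then were exposed to compound or DMSO for 1 hr at 37 C, 5% CO2. Fluorescence read at Ex/Em 405/460 nm, expressed as triamterene-equivalent signal.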

[17] = target: Glucocorticoid receptor (Homo sapiens) (UniProt P04150); assay: qHTS assay to identify small molecule antagonists of the glucocorticoid receptor (GR) signaling pathway (AID 720692; active means well fitted inhibition curve with a large enough effect in the signal ratio in the repeat runs, not every such curve was filed as active; the % refers to the signal ratio); settings: GR-bla HeLa, beta-lactamase FRET ratio, dexamethasone-stimulated, 18 h; series mostly up to 58.5 µM
Glucocorticoid receptor (Homo sapiens), sequence (P04150 whole entry, looked up): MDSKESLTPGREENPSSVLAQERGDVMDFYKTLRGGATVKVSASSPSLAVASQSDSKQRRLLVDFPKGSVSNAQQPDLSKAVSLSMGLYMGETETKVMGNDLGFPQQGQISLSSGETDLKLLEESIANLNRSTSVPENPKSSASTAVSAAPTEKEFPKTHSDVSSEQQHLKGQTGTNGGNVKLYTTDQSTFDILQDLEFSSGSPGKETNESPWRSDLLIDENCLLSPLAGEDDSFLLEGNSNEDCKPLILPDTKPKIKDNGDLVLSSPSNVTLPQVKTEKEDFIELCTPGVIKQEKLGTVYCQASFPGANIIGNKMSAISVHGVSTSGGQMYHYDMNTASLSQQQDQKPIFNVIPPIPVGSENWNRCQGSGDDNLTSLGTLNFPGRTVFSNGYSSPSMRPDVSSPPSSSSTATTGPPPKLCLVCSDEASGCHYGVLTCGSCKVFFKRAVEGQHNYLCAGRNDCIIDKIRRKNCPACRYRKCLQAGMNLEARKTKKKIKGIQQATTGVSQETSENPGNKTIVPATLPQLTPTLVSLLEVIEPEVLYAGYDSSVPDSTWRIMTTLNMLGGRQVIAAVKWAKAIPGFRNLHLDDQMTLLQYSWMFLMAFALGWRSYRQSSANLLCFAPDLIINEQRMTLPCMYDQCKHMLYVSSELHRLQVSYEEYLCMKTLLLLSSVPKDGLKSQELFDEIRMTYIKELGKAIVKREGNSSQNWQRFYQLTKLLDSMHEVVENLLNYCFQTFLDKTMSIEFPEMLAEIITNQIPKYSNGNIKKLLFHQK
Method in brief: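 HeLa GR-bla cells; cmpd + dex 5 nM final, 18 h 37 C; LiveBLAzer B/G FRET substrate 2 h RT; fluorescence intensity read. Antagonist mode, qHTS.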

[18] = qHTS assay for small molecule disruptors of the mitochondrial membrane potential (AID 720635); settings: HepG2 mitochondrial membrane potential, Mito-MPS dye ratio; series mostly up to 83.2 µM
Method in brief: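 HepG2 cells (2,000/well) attached overnight at 37C, then took compound for 1 hr at 37C, 5% CO2. Mito-MPS dye was added for 30 min; fluorescence was read at 490/535 nm (monomers) and 540/590 nm (aggregates).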

[19] = target: Glucocorticoid receptor (Homo sapiens) (UniProt P04150); assay: qHTS assay to identify small molecule agonists of the glucocorticoid receptor (GR) signaling pathway (AID 720691; active means well fitted activation curve with a large enough effect in the signal ratio in the repeat runs, not every such curve was filed as active; the % refers to the signal ratio); settings: GR-bla HeLa, beta-lactamase reporter ratio, 18 h; series mostly up to 62.4 µM
Method in brief: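 Fluorescence intensity from LiveBLAzer B/G FRET substrate (2 h, room temperature) reports beta-lactamase expression driven by the glucocorticoid response element in GR-bla HeLa cells after 18 h compound exposure at 37 C.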
On the % scale 0 is the no-effect control and ±100 the full control effect.

COc1ccc(CCO)cc1
inactive: outcome [1] | outcome [2] | Potency [3] | outcome [4] | outcome [5] | outcome [6] | outcome [7] | outcome [8] | outcome [9] | outcome [10] | outcome [11] | outcome [12] | outcome [13] | outcome [14] | outcome [15] | outcome [16] | outcome [17]

CC1=C(C(=O)O)N2C(=O)[C@@H](NC(=O)[C@H](N)C3=CCC=CC3)[C@H]2SC1
inactive: outcome [1] | outcome [2] | Potency [3] | outcome [4] | Potency [18] | outcome [5] | outcome [6] | outcome [7] | outcome [8] | outcome [9] | outcome [10] | outcome [11] | outcome [12] | outcome [13] | outcome [14] | outcome [15] | outcome [16] | outcome [17]

C/C=C(\C)C(=O)OCCc1ccccc1
inactive: outcome [2] | outcome [5] | outcome [6] | outcome [7] | outcome [8] | outcome [9] | outcome [10] | outcome [11] | outcome [12] | outcome [13] | outcome [14] | outcome [15] | outcome [16] | outcome [17]

CC(C)(CO)C(O)C(=O)NCCCO (stereo unspecified)
inactive: outcome [2] | Potency [18] | outcome [5] | outcome [6] | outcome [7] | outcome [8] | outcome [9] | outcome [10] | outcome [11] | outcome [12] | outcome [13] | outcome [14] | outcome [15] | outcome [16]

Fc1ccccc1
inactive: outcome [1] | outcome [2] | outcome [4] | outcome [5] | outcome [6] | outcome [7] | outcome [8] | outcome [9] | outcome [10] | outcome [11] | outcome [13] | outcome [14] | outcome [15] | outcome [16] | Potency [19] | outcome [17]

CC(C)[C@H]1CC[C@H](C)C[C@@H]1O
inactive: outcome [1] | outcome [2] | outcome [4] | Potency [18] | outcome [5] | outcome [6] | outcome [7] | outcome [8] | outcome [9] | outcome [10] | outcome [11] | outcome [12] | outcome [13] | outcome [14] | outcome [15] | outcome [16]

CCCCCCCCCCCCCBr
inactive: outcome [2] | Potency [3] | outcome [5] | outcome [6] | outcome [7] | outcome [8] | outcome [9] | outcome [10] | outcome [11] | outcome [12] | outcome [13] | outcome [14] | outcome [15] | outcome [16]

O=C(CCCCC(=O)Nc1c(I)cc(I)c(C(=O)O)c1I)Nc1c(I)cc(I)c(C(=O)O)c1I
inactive: outcome [2] | outcome [4] | Potency [18] | outcome [5] | outcome [6] | outcome [7] | outcome [8] | outcome [9] | outcome [10] | outcome [12] | outcome [13] | outcome [14] | outcome [15] | outcome [16] | Potency [19] | outcome [17]

CCNC(=O)NCc1cccc(Cl)c1
inactive: outcome [2] | Potency [3] | outcome [4] | Potency [18] | outcome [5] | outcome [6] | outcome [7] | outcome [8] | outcome [9] | outcome [10] | outcome [11] | outcome [12] | outcome [13] | outcome [14] | outcome [15] | outcome [16]

N#Cc1ccccc1O
inactive: outcome [1] | outcome [2] | outcome [4] | outcome [5] | outcome [6] | outcome [7] | outcome [8] | outcome [9] | outcome [10] | outcome [11] | outcome [12] | outcome [13] | outcome [14] | outcome [15] | outcome [16] | Potency [19] | outcome [17]

CO/N=C(/C(=O)N[C@@H]1C(=O)N2C(C(=O)[O-])=C(C[n+]3ccn4ncccc43)CS[C@H]12)c1nsc(N)n1
inactive: outcome [2] | Potency [3] | outcome [4] | Potency [18] | outcome [5] | outcome [6] | outcome [7] | outcome [8] | outcome [9] | outcome [10] | outcome [12] | outcome [13] | outcome [14] | outcome [15] | outcome [16] | Potency [19] | outcome [17]

N[C@@H](Cc1ccc(O)cc1)C(=O)O
inactive: outcome [1] | outcome [2] | Potency [18] | outcome [5] | outcome [6] | outcome [7] | outcome [8] | outcome [9] | outcome [10] | outcome [11] | outcome [13] | outcome [14] | outcome [15] | outcome [16] | Potency [19] | outcome [17]

CCCC(=O)Nc1ccc(OCC(O)CNC(C)C)c(C(C)=O)c1 (stereo unspecified)
inactive: outcome [2] | outcome [4] | fluorescence, relative to Rose Bengal [5] -0.376% [at 18.6 µM] | fluorescence, % of fluorescein control [6] -0.0898% [at 18.6 µM] | fluorescence, % of triamterene [7] 0.0234% [at 18.6 µM] | fluorescence, % of fluorescent control [8] -0.0649% [at 18.6 µM] | fluorescence, % of fluorescein [9] -0.0845% [at 18.6 µM] | fluorescence, % of fluorescent control [10] 0.175% [at 18.6 µM] | activity change [11] -0.021% [at 18.6 µM] | fluorescence, % of fluorescent control [12] 0.214% [at 18.6 µM] | fluorescence, % of Rose Bengal [13] -0.252% [at 18.6 µM] | fluorescence, % of fluorescent control [14] -0.0068% [at 18.6 µM] | fluorescence, % of fluorescein control [15] -0.0602% [at 18.6 µM] | fluorescence, % of fluorescent control [16] 0.0344% [at 18.6 µM] | Potency [19] | outcome [17]

O=NN(CCCl)C(=O)NC1CCCCC1
inactive: outcome [1] | outcome [2] | outcome [4] | Potency [18] | outcome [5] | outcome [6] | outcome [7] | outcome [8] | outcome [9] | outcome [10] | outcome [11] | outcome [12] | outcome [13] | outcome [14] | outcome [15] | outcome [16]

O/N=C/C=N/O
inactive: outcome [2] | Potency [3] | outcome [4] | Potency [18] | outcome [5] | outcome [6] | outcome [7] | outcome [8] | outcome [9] | outcome [10] | outcome [11] | outcome [12] | outcome [13] | outcome [14] | outcome [15] | outcome [16] | Potency [19] | outcome [17]
